Screening data deposited in PubChem by Johns Hopkins Ion Channel Center.
A selection: hits, their analogues and other compounds. The true share with any hit is near 1.6%.
KCNQ2 inh – blocks the rat KCNQ2 potassium channel; CHO-K1 KCNQ2, FluxOR thallium flux, 20 min; active compounds read low; B-score at 10 µM; actives 1.1% (n = 310,000); AID 2156;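 active = fluorescence ratio B-score at most minus 3 library SDs, with starting brightness B-score within 2 library SDs, cut at about -5.5 in these data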
Target sequence (O88943 whole entry, looked up): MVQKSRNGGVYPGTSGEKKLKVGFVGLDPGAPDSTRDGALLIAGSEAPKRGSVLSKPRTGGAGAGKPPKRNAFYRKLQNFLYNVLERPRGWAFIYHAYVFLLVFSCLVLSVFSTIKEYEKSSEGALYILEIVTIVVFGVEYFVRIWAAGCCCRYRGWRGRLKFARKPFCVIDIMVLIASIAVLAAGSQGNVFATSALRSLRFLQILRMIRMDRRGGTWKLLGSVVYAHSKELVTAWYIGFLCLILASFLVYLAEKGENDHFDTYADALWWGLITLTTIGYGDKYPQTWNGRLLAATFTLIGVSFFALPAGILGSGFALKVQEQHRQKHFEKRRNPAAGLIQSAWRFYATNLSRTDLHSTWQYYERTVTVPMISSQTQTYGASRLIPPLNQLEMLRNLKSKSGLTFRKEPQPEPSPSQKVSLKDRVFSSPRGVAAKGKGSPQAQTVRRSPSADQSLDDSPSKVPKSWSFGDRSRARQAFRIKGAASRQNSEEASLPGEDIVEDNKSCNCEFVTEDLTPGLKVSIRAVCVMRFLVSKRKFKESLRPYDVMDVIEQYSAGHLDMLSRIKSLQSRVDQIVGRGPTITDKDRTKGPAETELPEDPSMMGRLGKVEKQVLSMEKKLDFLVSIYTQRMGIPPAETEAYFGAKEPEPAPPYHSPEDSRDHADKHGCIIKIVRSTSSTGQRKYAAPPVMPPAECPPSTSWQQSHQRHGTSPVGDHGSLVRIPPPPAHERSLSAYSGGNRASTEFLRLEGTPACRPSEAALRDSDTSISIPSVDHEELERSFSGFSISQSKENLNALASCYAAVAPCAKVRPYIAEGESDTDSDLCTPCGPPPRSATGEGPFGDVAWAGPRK
KCNQ2 pot – KCNQ2 (rat) channel potentiation | AID 2239 | O88943 | CHO-K1 KCNQ2, FluxOR thallium flux fluorescence; active compounds read high | actives 0.54% (n = 310,000) | B-score at 10 µM;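 active = fluorescence ratio B-score at least 3 SD of library B-scores, with initial fluorescence B-score within 3 of them, cut at about 5.3 in these data; same plate scores as AID 2156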;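 note: B-score of peak minus minimum over baseline fluorescence ratio after K+ and Tl+ stimulus; positive B-score means potentiation of KCNQ2 with more thallium influx and brighter signal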
Each line names hits and unclear results; the compound was inactive in the other large screens.

COc1ccc(C(=O)Nn2c(SCc3cccc([N+](=O)[O-])c3)nc3ccccc3c2=O)cc1	none (no result: KCNQ2 pot)
Cc1nc2c(c(=O)n1CCC(C)C)c1nc3ccccc3nc1n2Cc1ccc2c(c1)OCO2	KCNQ2 inh -6.3
COc1cccc(-c2nnc(NC(C)=O)o2)c1	none
CCCn1c(C)nc2c(c1=O)c1nc3ccccc3nc1n2CCC1=CCCCC1	none (no result: KCNQ2 pot)
O=C(N/C(=C\c1ccc(Br)cc1)C(=O)N1CCOCC1)c1ccc([N+](=O)[O-])cc1	KCNQ2 inh -5.9
CC(CCc1ccccc1)NC(=O)Cc1ccccc1 (configuration not stated)	none (no result: KCNQ2 pot)
CCOC(=O)C1CCN(C(=O)COC(=O)c2ccc(=O)n(Cc3ccccc3)n2)CC1	none (no result: KCNQ2 pot)
Cc1ccc(S[C@@H](CCN2CC[C@H](NC(=O)OCc3ccccc3)CCC2=O)c2ccccc2)cc1	KCNQ2 inh -6.9
CCCCC(=O)Nc1ccc(NCc2ccc(C)s2)cc1	KCNQ2 pot 30.1
O=C(OCC(=O)N(CCc1ccccc1)Cc1ccccc1)c1cc(S(=O)(=O)N2CCOCC2)ccc1F	none (no result: KCNQ2 pot)
CCCCS(=O)CC(COC)OC(=O)c1ccccc1 (configuration not stated)	none
COc1ccc(OC)c(NC(=O)CN(Cc2ccc(F)cc2)C2CCCCC2)c1	KCNQ2 inh -7.87
Cc1ccc2c(c1)C(=O)CC(c1ccc3c(c1)OCCO3)O2 (configuration not stated)	none
O=C(Nc1ccc2[nH]c(=S)sc2c1)Nc1ccccc1F	KCNQ2 pot 39.5
Nc1c(-c2ccccc2)c(CSc2nc3ccccc3[nH]2)nn1-c1ccc(Cl)cc1	none (no result: KCNQ2 pot)
CC(Oc1ccc(Cl)cc1Cl)C(=O)NN=C1CCN(C)CC1 (configuration not stated)	none
CC1CCC(NC(=O)CCN2C(=O)C3C4C=CC(C4)C3C2=O)CC1 (configuration not stated)	none
CC(C)COc1ccc(C(=O)Nc2scc(-c3ccc(Cl)cc3Cl)c2C(N)=O)cc1	KCNQ2 inh -7.1
COc1ccc(C(=O)NCC(=O)N/N=C/c2cn[nH]c2-c2ccccc2)cc1	none
O=C(C1=C(O)C(=O)N(CC2CCCO2)C1c1cccc(Cl)c1)c1ccco1 (configuration not stated)	none
CC(C)(C)NC(=O)C(=O)NNC(=O)c1cccc(Br)c1	KCNQ2 pot 6.7
O=C(Nc1nccs1)c1ccc(COc2c(F)c(F)cc(F)c2F)cc1	none
OCCC1CN(CC2CCCCC2)CCN1C1CCCC1 (configuration not stated)	none
O=C(c1cn(-c2ccccc2)nc1-c1ccccc1)n1nnc2ccccc21	none (no result: KCNQ2 pot)
CC1CCCN(c2ccc(C(=O)OCC(=O)N3c4ccccc4Sc4ccccc43)cc2[N+](=O)[O-])C1 (configuration not stated)	none (no result: KCNQ2 pot)
Cc1cc(C(=O)OC(C(=O)Nc2ccc(C)c(Cl)c2)c2ccccc2)c(C)o1 (configuration not stated)	KCNQ2 inh -5.8
CC(=O)Nc1ccc(C(=O)N/C(=C\c2ccccc2)C(=O)Nc2cccc(C(=O)O)c2)cc1	none
c1ccc(CNc2ncnc3nc[nH]c23)cc1	none
CC1CCc2c(nc3ncnn3c2N2CCN(c3ccccc3)CC2)C1 (configuration not stated)	none
Cc1c(N=Cc2cc(Br)cc(Br)c2O)cccc1C(=O)O	KCNQ2 pot 9.51
O=C(NC(=S)Nc1cccnc1)c1cc2ccccc2o1	KCNQ2 pot 8.09
CCCCCCCCN1[C@@H](CC(=O)OC)c2cc(F)ccc2S1(=O)=O	KCNQ2 inh -6.04
COc1ccc(C(C)=O)cc1CSCC(=O)O	none
Cc1ccc(CS(=O)Cc2ccc(C(=O)NC3CCCCC3)o2)cc1 (configuration not stated)	none
O=C(NCc1ccccn1)c1ccccc1OCc1ccc(F)cc1	KCNQ2 inh -6.38
CC(=O)Nc1ccccc1NC(=O)C/C(C)=N/NC(=O)C(=O)N1CCCCC1	none (no result: KCNQ2 pot)
CCN(CC)CCN(C(=O)Cn1nnc(-c2ccc(C)o2)n1)C(C(=O)NC(C)(C)C)c1cccs1 (configuration not stated)	none (no result: KCNQ2 pot)
CCOC(=O)C1=C(COC(=O)COc2ccc(C(=O)CC)cc2)NC(=O)NC1C (configuration not stated)	none
Clc1cccc2c1Sc1ccccc1CC2N1CCNCC1 (configuration not stated)	KCNQ2 inh -7.9
CCOCc1cc(CN2CCC(CCC(=O)NC3CC3)CC2)ccc1OC	none
Cc1ccc(-c2cc(C(=O)NCCCN3CCOCC3)c3ccccc3n2)cc1	none
COc1ccc(/C=N/NC(=O)c2ccc[nH]2)cc1	KCNQ2 inh -6.08
Cc1ccccc1OC(=O)n1c(=S)oc2cc(Cl)ccc21	KCNQ2 pot 6.92
O=C(NCC1CCN(Cc2ccc(Cl)cc2)CC1)C1CCCN(c2ncnc3c2nc2n3CCCCC2)C1 (configuration not stated)	KCNQ2 inh -6.57
COC(=O)c1ccc(NC(=O)COc2ccc(S(=O)(=O)NC(C)(C)C)cc2)cc1	none
CC12CCC(=O)N1C(C(=O)Nc1nc3ccc(Cl)cc3s1)CS2 (configuration not stated)	KCNQ2 inh -6.01
FC(F)(F)c1nnc(-c2ccccc2)nc1Oc1ccc(Cl)cc1Cl	KCNQ2 inh -7.7
S=C(Cc1ccccc1)NCCc1ccccc1	none (no result: KCNQ2 pot)
O=[N+]([O-])c1cc(-c2ncccn2)c([N+](=O)[O-])s1	KCNQ2 inh -9.6
Cc1cccc(NC(=O)c2cc(-c3ccc(C)s3)nc3ccccc23)n1	KCNQ2 inh -7.5
CCOC(=O)C1=C(c2ccccc2)N(C)C(=O)NC1c1ccc(OC(F)F)c(OC)c1 (configuration not stated)	KCNQ2 inh -5.6
CCOc1cccc(NC(=O)C2CC(=O)N(C)C(=Nc3ccccc3)S2)c1 (configuration not stated)	none
Cc1[nH]c(C)c(S(=O)(=O)N2CCN(c3cccc(Cl)c3)CC2)c1C(=O)N1CCCCC1	none (no result: KCNQ2 pot)
Cn1c(=NC(=O)CCS(=O)(=O)c2ccccc2)sc2cc(F)ccc21	none (no result: KCNQ2 pot)
COc1ccc(/C=C2\Sc3ccc(C(=O)NCCN4CCCCCC4)cc3N(C)C2=O)cc1	KCNQ2 inh -6.4
Cc1ccc(-c2ccc(=O)n(CC(=O)NCCC(C)C)n2)cc1	none (no result: KCNQ2 pot)
COc1cccc(-c2cc3nc(-c4ccccc4)cc(N4CCCC(O)C4)n3n2)c1 (configuration not stated)	none (no result: KCNQ2 pot)
COC(=O)c1c(NC(=O)c2ccccc2F)sc(C(=O)N2CCOCC2)c1C	none (no result: KCNQ2 pot)
CC(=O)N1N=C(c2ccccc2OC(=O)/C=C/c2ccccc2)CC1c1ccccc1 (configuration not stated)	none (no result: KCNQ2 pot)
CC(C)C(c1nnnn1C1CCCCC1)N1CCc2ccccc21 (configuration not stated)	none (no result: KCNQ2 pot)
O=C(N/N=C/c1ccco1)C1CC1c1ccccc1 (configuration not stated)	KCNQ2 pot 19.6
Cc1cccc(-c2nc(CN3CCCC(C(=O)NC4CCCC4)C3)c(C)o2)c1 (configuration not stated)	none (no result: KCNQ2 pot)
COc1ccc(S(=O)(=O)N2CCCC(N(C)CCc3ccccc3)C2)cc1OC (configuration not stated)	none
Cn1cnnc1SC1c2cccc3cccc(c23)C1NS(=O)(=O)c1ccccc1 (configuration not stated)	none (no result: KCNQ2 pot)
C[C@@H]1C=CC(=O)O[C@@H]1c1ccc(Cl)cc1	none (no result: KCNQ2 pot)
CCC1=NN(C(=O)c2ccc(Cl)cc2)C(O)(c2ccccc2)C1 (configuration not stated)	none
